From PubChem
This is a sample that favours compounds with a hit; in the whole collection about 12% have one here.
Sfp inh: qHTS Assay for Inhibitors of Bacillus subtilis Sfp phosphopantetheinyl transferase (PPTase). Potency, µM, for the others: largest response in the series, negative = inhibition, most hits filed as inhibitors. 4'-phosphopantetheinyl transferase ffp (Bacillus subtilis), Q9F4F7. Biochemical Sfp PPTase activity, qHTS. hit rate 3.5% among 310,000;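 also: the enzyme is Sfp with the accession as filed and its product quenches rhodamine fluorescence; 0% = enzyme reaction without inhibitor and -100% = no enzyme wells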
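Fluorescence-quenching assay: 15 nM Sfp-PPTase preincubated 15 min at room temperature with compound, then 5 uM rhodamine-CoA and 12.5 uM BHQ-2-labelled YbbR peptide added. Fluorescence (ex 525/em 598 nm) read at start and after 30 min; difference gives rate.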
G9a inh: qHTS Assay for Inhibitors of Histone Lysine Methyltransferase G9a | Histone-lysine N-methyltransferase EHMT2 (Homo sapiens), Q96KQ7 | AID 504332, 2011 | Potency, µM (titrated, usually from 102 µM), without a hit: at the highest dose activity, negative = inhibition, actives largely listed as inhibitors | G9a H3K9 monomethylation, AlphaScreen, 2 h | hit rate 8.8% among 350,000; also: % is scaled to controls: 0 for no effect and ±100 for the full control effect; nearly all actives have a fitted effect of over 75% in size
Target sequence (Q96KQ7 913-1193 limits assumed): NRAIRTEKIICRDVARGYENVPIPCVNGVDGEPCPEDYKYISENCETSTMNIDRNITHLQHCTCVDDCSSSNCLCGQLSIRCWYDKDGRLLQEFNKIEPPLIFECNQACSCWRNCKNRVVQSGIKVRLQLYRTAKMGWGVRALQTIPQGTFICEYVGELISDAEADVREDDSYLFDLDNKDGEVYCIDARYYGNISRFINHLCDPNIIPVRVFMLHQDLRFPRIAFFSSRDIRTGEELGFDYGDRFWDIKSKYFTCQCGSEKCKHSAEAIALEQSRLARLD
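Step 1: enzyme (final 20 nM) with compound, 15 min RT. Step 2: substrate peptide 500 nM and SAM 20 uM, 2 h RT. Step 3: anti-H3K9me1 antibody and AlphaScreen beads, 10 min, then plate read.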
L3MBTL1 block: qHTS Assay for the Inhibitors of L3MBTL1; Potency, µM (titrated, usually from 57.1 µM), inactives show top-dose activity, negative = inhibition, actives largely listed as inhibitors; AID 485360, 2010; AlphaScreen L3MBTL1–H3K9me1 peptide binding; hit rate 0.66% among 230,000; also: % is scaled to controls: 0 for no effect and ±100 for the full control effect; nearly all actives have a fitted effect of over 60% in size
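AlphaScreen proximity signal between nickel-chelate acceptor and streptavidin donor beads (final 10 ug/mL) reports binding of 50 nM L3MBTL1 to 75 nM biotin-H3 K9me1 peptide; complex incubated with compounds 30 min at room temperature; cefsulodin titration as control.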
BAZ2B inh: qHTS Assay for Inhibitors of BAZ2B; Bromodomain adjacent to zinc finger domain protein 2B (Homo sapiens), Q9UIF8; AlphaScreen BAZ2B-H3K14Ac peptide displacement; Potency, µM (series often up to 114 µM), for the others: at the highest dose activity change, negative = inhibition, actives largely listed as inhibitors; hit rate 4.4% among 360,000; also: % is scaled to controls: 0 for no effect and ±100 for the full control effect; nearly all actives have a fitted effect of over 60% in size
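AlphaScreen displacement of biotin-H3(5-23)K14Ac peptide (50 nM final) from BAZ2B (50 nM final) in PBS pH 7.4, 0.01% Tween-20; complex preformed 30 min RT, then compounds (top 110 uM) 30 min RT, beads 20 min dark.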
JMJD2A Tudor: qHTS Assay for Inhibitors of JMJD2A-Tudor Domain; Potency, µM (top dose mostly 114 µM), without a hit: at the top dose activity change, negative = inhibition, hits mostly inhibitors; Lysine-specific demethylase 4A (Homo sapiens), O75164; hit rate 4.4% among 390,000; AlphaScreen JMJD2A-Tudor / H3K4me3 peptide binding; AID 504339, 2011; also: % is scaled to controls: 0 for no effect and ±100 for the full control effect; nearly all actives have a fitted effect of over 50% in size
HP1b chromo inh: HTS for Inhibitors of HP1-beta Chromodomain Interactions with Methylated Histone Tails | Chromobox protein homolog 1 (Homo sapiens), P83916 | AlphaScreen HP1-beta / biotin-H3K9me3 peptide binding | AID 540317, 2011 | hit rate 0.56% among 390,000 | Potency, µM (series often up to 114 µM), for inactives: at the top dose activity change, negative = inhibition, most hits filed as inhibitors; also: nearly all actives have a fitted effect of over 70% in size
Target sequence (P83916 whole entry, looked up): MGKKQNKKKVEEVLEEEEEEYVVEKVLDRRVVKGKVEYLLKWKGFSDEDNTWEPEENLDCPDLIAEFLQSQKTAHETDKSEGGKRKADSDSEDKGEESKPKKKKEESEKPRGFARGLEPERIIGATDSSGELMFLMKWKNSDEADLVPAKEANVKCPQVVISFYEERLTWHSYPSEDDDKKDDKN
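HP1-beta protein (50 nM final) preincubated 30 min at room temperature with biotinylated H3(1-18)K9me3 peptide (50 nM) in PBS pH 7.4, 0.01% Tween-20, then compound added for 30 min. AlphaScreen streptavidin donor/nickel chelate acceptor beads (10 ug/mL final), 30 min dark, luminescence read.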
* = called active by the depositor; ? = inconclusive; · = not tested or not shown; [ ] = remark or other dose. Calls follow the shape of the dose curve; as a rule, active = well fitted curve in the direction sought with a large enough effect; inconclusive = small, poorly fitted or top-dose-only effect, or another doubt; inactive = no such curve, though single readings can be large; an effect the other way counts as inactive or inconclusive. Potency is read from the fitted curve at half-maximal effect.

SMILES	Sfp inh	G9a inh	L3MBTL1 block	BAZ2B inh	JMJD2A Tudor	HP1b chromo inh
COc1ccc(-c2[nH]ncc2N=Nc2ccccc2)cc1	?	50µM*	-5%	35µM*	28µM*	?
Nc1ccc(N2CCCCC2)c(S(=O)(=O)Nc2ccccc2Cl)c1	28µM*	14µM*	?	?	?	?
COc1ccc(N2CCCn3c2nc2c3c(=O)n(CCCc3ccccc3)c(=O)n2C)cc1	3%	10µM*	-2%	?	·	·
CCOC(=O)C1=C(O)C(=O)N(c2ccc(S(N)(=O)=O)cc2)C1c1cccc([N+](=O)[O-])c1 (stereo not drawn)	-10%	?	7%	-22%	-21%	20%
CN(C)C(=O)COc1ccc(Br)cc1	6%	-8%[59 µM]	7%	7%	-21%	7%
CCN(CC)CCNC(C(=O)Nc1cccc(C(C)=O)c1)c1ccccc1 (stereo not drawn)	?	?	·	56µM*	1.1µM*	?
COc1ccc(C2C(C(C)=O)=C(O)C(=O)N2c2cccnc2)cc1OC (stereo not drawn)	3%	?	·	?	79µM*	22%
C/C(=N\NC(=O)c1nnn(-c2nonc2N)c1CN(C)c1ccccc1)c1ccc(O)cc1	1%	1%	·	-6%	-14%	29%
CC1CCc2c(sc(NC(=O)c3cc4nc(-c5ccc(Cl)cc5)cc(C(F)(F)F)n4n3)c2C#N)C1 (stereo not drawn)	·	1%[59 µM]	·	-15%	-4%	37%
CC1CCN(CC(=O)Nc2ccc(S(=O)(=O)NC3CC3)cc2)CC1	12%	14µM*	·	50µM*	20µM*	?
Cc1ccc(S(=O)(=O)NCCCn2ccnc2)cc1	-5%	-17%[59 µM]	1%	?	-14%	14%
COc1cc(/C=C2/SC(=S)N(Cc3ccccc3)C2=O)ccc1OS(C)(=O)=O	4%	13µM*	·	?	?	-26%
COC(=O)c1sc(=S)n(-c2cccc(Cl)c2)c1N	32µM*	30%[0.501 µM]	1%	-4%	-36%	-31%
O=C(Cc1cccs1)N/N=C/C=C\c1ccco1	7.9µM*	?	-21%	-3%	-25%	-9%
CN(CC(=O)Nc1ccc(N2CCOCC2)cc1)CC(=O)Nc1ccc(N2CCOCC2)cc1	-7%	?	·	-12%	-29%	27%
O=c1c2c3c(sc2n2cnnc2n1-c1ccccc1)N(Cc1ccccc1)CCC3	?	13µM*	-2%	-33%	?	5%
CCc1ccccc1N(CC)C(=O)c1c(C)oc2ncnc(N3CCOCC3)c12	·	-4%[59 µM]	·	3%[57.1 µM]	-30%	-6%
COc1ccc(C)cc1NC(=O)c1cc2c(s1)-c1ccccc1SC2	·	79%[59 µM]	·	23%	53%	94%
CCc1cc2c(NCCO)ncnc2s1	10%	·	9%	3%	15%	24%
CCOC(=O)c1c(NC(=O)COC(=O)c2ccncc2)sc(C)c1C	79µM*	-31%	-6%	-22%	-13%	4%
O=C(/C=C/c1ccc(F)cc1)c1cc(Br)ccc1O	-3%	100%	51%	-3%	23%	43%
CC(=O)c1sc(NC(=O)C2CCN(C(=O)c3ccc(F)cc3)CC2)nc1-c1ccccc1	·	45µM*	-12%	-25%	-26%	13%
Cc1ccc(S(=O)(=O)c2cc(Nc3ccccc3)ccc2O)cc1	·	17%[2.33 µM]	?	50µM*	?	-11%
C/C(=N\NC(N)=O)c1ccc(-n2ccnc2)cc1	18%	20%[12.7 µM]	1%	-9%	-4%	28%
CCCS(=O)(=O)Nc1ccc(N2CCCCC2)c(S(=O)(=O)Nc2ccccc2OC)c1	·	11µM*	-7%	-31%	-26%	-24%
